In all, about 360,000 compounds went through this assay and about 16,000 (4.4%) were called active. Inconclusive results (about 9%) are left out. This is one part of a sample in which actives are shown more often than they occur. Calls come from the whole dose curve; as a rule, active = well fitted inhibition curve with a large enough effect; inconclusive = small, poorly fitted or top-dose-only effect; inactive = no such curve, though single readings can be large or run the other way.
Target: Bromodomain adjacent to zinc finger domain protein 2B (Homo sapiens) (UniProt Q9UIF8)
Assay: qHTS Assay for Inhibitors of BAZ2B; note: nearly all actives have a fitted effect of over 60% in size
Details: AlphaScreen BAZ2B-H3K14Ac peptide displacement; series mostly up to 114 µM; activity change, negative = inhibition: at the top concentration
In short: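 Protein-peptide AlphaScreen: BAZ2B 50 nM, b-H3K14Ac 50 nM, 1x PBS pH 7.4 + 0.01% Tween-20. Preincubation 30 min RT; cpd 30 min RT (top 110 uM); beads 20 min RT, light-protected.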
% is set by controls: 0 for no effect and ±100 for the full control effect; potency is the fitted concentration of half-maximal effect.

Bromodomain adjacent to zinc finger domain protein 2B (Homo sapiens), sequence (Q9UIF8 whole entry, looked up, the tested form may be a part): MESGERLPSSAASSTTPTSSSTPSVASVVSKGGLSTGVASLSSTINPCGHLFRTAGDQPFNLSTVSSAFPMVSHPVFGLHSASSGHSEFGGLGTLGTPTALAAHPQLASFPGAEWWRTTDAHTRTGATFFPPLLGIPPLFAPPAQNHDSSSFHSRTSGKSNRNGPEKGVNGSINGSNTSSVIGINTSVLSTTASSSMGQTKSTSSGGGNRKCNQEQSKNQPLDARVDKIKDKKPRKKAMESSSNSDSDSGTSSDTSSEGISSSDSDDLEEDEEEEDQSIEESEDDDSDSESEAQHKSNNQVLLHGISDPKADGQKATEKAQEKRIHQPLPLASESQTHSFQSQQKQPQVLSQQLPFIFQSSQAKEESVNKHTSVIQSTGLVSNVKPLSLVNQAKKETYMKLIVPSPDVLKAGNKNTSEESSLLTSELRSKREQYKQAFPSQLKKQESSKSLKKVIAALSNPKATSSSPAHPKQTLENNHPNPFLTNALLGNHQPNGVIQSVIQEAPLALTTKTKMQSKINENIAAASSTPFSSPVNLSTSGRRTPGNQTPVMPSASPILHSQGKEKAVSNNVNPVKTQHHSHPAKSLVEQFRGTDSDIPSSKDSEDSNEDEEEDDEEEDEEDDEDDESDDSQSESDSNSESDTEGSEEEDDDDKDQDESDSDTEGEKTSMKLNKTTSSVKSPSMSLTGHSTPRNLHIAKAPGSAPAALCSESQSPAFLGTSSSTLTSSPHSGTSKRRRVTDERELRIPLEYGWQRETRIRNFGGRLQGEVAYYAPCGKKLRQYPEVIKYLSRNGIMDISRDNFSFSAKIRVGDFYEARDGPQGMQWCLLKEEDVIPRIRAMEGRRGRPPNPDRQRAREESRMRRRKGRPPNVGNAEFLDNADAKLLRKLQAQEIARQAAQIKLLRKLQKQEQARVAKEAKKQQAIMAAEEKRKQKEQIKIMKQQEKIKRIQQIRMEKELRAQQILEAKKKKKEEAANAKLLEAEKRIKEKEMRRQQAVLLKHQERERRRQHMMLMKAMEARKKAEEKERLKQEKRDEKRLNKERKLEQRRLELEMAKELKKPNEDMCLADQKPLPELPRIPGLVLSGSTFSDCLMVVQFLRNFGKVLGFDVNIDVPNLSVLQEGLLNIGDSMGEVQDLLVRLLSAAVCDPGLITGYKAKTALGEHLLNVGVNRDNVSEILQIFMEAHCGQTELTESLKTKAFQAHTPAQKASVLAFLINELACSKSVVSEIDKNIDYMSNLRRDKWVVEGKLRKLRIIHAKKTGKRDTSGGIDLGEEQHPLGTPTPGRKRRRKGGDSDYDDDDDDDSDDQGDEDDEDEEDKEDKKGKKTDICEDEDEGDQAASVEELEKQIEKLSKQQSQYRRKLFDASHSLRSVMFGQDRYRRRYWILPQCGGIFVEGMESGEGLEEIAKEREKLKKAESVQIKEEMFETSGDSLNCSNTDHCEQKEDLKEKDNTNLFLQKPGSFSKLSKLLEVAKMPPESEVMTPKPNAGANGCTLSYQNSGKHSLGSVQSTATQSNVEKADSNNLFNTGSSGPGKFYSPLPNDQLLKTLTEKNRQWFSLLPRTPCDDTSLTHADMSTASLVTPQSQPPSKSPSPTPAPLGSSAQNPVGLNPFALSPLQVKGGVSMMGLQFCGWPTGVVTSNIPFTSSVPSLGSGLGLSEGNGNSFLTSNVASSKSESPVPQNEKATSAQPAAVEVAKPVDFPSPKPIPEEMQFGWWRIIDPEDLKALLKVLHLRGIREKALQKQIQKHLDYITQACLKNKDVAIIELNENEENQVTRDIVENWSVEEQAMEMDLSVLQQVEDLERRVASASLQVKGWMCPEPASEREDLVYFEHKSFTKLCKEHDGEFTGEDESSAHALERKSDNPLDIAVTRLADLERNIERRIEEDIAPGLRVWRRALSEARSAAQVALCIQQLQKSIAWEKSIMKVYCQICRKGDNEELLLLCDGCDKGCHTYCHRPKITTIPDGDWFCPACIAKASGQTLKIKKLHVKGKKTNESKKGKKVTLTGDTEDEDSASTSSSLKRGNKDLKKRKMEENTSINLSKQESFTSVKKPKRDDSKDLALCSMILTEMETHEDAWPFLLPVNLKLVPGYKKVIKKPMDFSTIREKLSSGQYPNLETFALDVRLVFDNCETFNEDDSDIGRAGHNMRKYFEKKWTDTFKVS

Row | Structure (SMILES) | activity change, negative = inhibition | Potency
1 | COc1ccc(CN2C(=O)NC(=O)/C(=C\c3ccc(OC)c(OC)c3OC)C2=O)cc1 | -35.5% (inactive) | 
2 | CCCCCn1c(=O)c(C(=O)NCc2ccccc2)c(O)c2ccccc21 | 55.7% (inactive) | 
3 | Cc1c(C(=O)O)cccc1-n1c(C)cc(/C=C2\C(=O)NC(=O)N(c3ccc4c(c3)OCO4)C2=O)c1C |  | 56.2 µM (active)
4 | C[C@]12CC[C@H](O)C[C@H]1CC[C@@H]1C2CC[C@]2(C)[C@@H](C3=CC(=O)OC3)[C@@H](O)C[C@]12O (stereo partly specified) | 4.14% (inactive) | 
5 | CN(C)C(=O)Oc1ccc2c(c1)O/C(=C\c1ccccc1)C2=O | -32.8% (inactive) | 
6 | CCC1(C)CC(CCNCc2ccc(N(C)C)cc2)(c2ccc(F)cc2)CCO1 (stereo unspecified) |  | 35.5 µM (active)
7 | O=C(Cc1ccccc1)N1CCN(C2CCCCCC2)CC1 |  | 50.1 µM (active)
8 | CCN(CC)C(=O)c1ccc(NC(=O)c2sccc2-c2ccccc2)cc1 | -3.49% (inactive) | 
9 | COc1ccc2[nH]c3c(c2c1)CCN[C@H]3C |  | 44.7 µM (active)
10 | Fc1ccc(N2CCN(Cc3ccc4c(c3)OCO4)CC2)cc1 |  | 56.2 µM (active)
11 | O=c1c2ccccc2nc(/C=C/c2ccc(F)cc2)n1-c1ccccc1O | -12.3% (inactive) | 
12 | O=c1[nH]c(=O)n(CCc2ccc(F)cc2)c(O)c1/C=N/N1CCCCC1 | -2.13% (inactive) | 
13 | Cc1ccc(C(C)C)c(OCC(=O)N2CCN(CC(=O)N3CCOCC3)CC2)c1 | 7.63% (inactive) | 
14 | COC(=O)C1=C(c2ccc(F)cc2OCc2ccccc2)C[C@@H]2CC[C@H]1N2C(=O)NCc1ccc(C(C)(C)C)cc1 | -29.9% (inactive) | 
15 | COc1ccc(CNCCc2c[nH]c3ccccc23)cc1OC |  | 50.1 µM (active)
16 | Cc1ccc(-n2c(C)cc(/C=C3\C(=O)NC(=O)N(C)C3=O)c2C)cc1C | -28.5% (inactive) | 
17 | O=c1[nH]c(=O)n(Cc2ccccc2)c(O)c1/C=N/Nc1c(F)c(F)c(F)c(F)c1F | -2.27% (inactive) | 
18 | CCOc1cc(N2CCOCC2)c(OCC)cc1NC(=O)C1=NN(c2cccc(C)c2)C(=O)CC1 |  | 8.91 µM (active)
19 | c1ccc(CC2CCCCN2)cc1 (stereo unspecified) | 3.56% (inactive) | 
20 | Cn1cc(C(=O)OCC(=O)N2CCCC2)c2ccccc21 | -1.93% (inactive) | 
21 | COc1ccc(N=Cc2c(O)n(C)c(=O)[nH]c2=O)cc1 | 0.618% (inactive) | 

Row | Structure (SMILES) | activity change, negative = inhibition | Potency
22 | COc1ccccc1CN1CCN(C(=O)Cc2ccccc2)CC1 |  | 50.1 µM (active)
23 | CCCCn1c(=O)c(C(=O)Nc2ccccc2Cl)c(O)c2ccccc21 | 9.08% (inactive) | 
24 | O=C(COC(=O)c1ccccc1)Nc1ccccc1Sc1ccccc1 | 92.9% (inactive) | 
25 | CN1CCN(Cc2ccc(OC(F)(F)F)cc2)CC1 |  | 56.2 µM (active)
26 | c1cc2c(cc1[C@H]1OC[C@H]3[C@@H]1CO[C@@H]3c1ccc3c(c1)OCO3)OCO2 | 2.2% (inactive) | 
27 | O=C(NC(=S)N1C[C@H]2C[C@H](C1)c1cccc(=O)n1C2)c1ccc(F)cc1 | -11.4% (inactive) | 
28 | Cc1c(Oc2cc(NN3CCCCC3)c([N+](=O)[O-])cc2[N+](=O)[O-])cccc1[N+](=O)[O-] | 0.574% (inactive) | 
29 | CN1CCN(Cc2ccccc2C(F)(F)F)CC1 | -2.16% (inactive) | 
30 | COc1cccc(N2C(=O)NC(=O)/C(=C\c3cn(C)c4ccccc34)C2=O)c1 | -0.686% (inactive) | 
31 | O=C(Cc1ccc(Cl)cc1)NCCN1CCN(C(=O)Cc2ccc(Cl)cc2)CC1 | 0.0403% (inactive) | 
32 | O=C(O)COc1ccccc1/C=C1\C(=O)NC(=O)N(CCC2=CCCCC2)C1=O | -19.3% (inactive) | 
33 | COC(=O)C1=C(c2cccc(OCc3ccccc3)c2)C[C@@H]2CC[C@H]1N2C(=O)NCc1ccc(Br)cc1 | 2.73% (inactive) | 
34 | CNC(=O)O/N=C(\N)Cc1csc2ccccc12 | -3.28% (inactive) | 
35 | Cc1nn(-c2ccccc2)c(C)c1NC(=O)COC(=O)Cc1ccccc1 | -2.34% (inactive) | 
36 | Cc1cc(C(=O)OCC(=O)Nc2c(F)cccc2F)c(C)n1C1CC1 | 10.6% (inactive) | 
37 | Cc1cccc(Cn2cccc(C(=O)Nc3ccc4c(c3)OCCO4)c2=O)c1 | -2.38% (inactive) | 
38 | Cc1ccc(CN2CCCC(C(=O)c3ccc4c(c3)OCO4)C2)cc1C (stereo unspecified) | -14.9% (inactive) | 
39 | CNC(=O)O/N=C(\N)Cc1csc2ccc(Cl)cc12 | -13.2% (inactive) | 
40 | O=C(c1ccccc1[N+](=O)[O-])N1CCC2(CC1)OCCO2 | -1.71% (inactive) | 
41 | CC(Cc1ccccc1)NCCC(c1ccccc1)c1ccccc1 (stereo unspecified) | 12.5% (inactive) | 
42 | CCN1CCN(c2nc3c(c(=O)[nH]2)CCC3)CC1 | -11.1% (inactive) | 

Row | Structure (SMILES) | activity change, negative = inhibition | Potency
43 | COC(=O)C1=C(c2ccc(F)cc2OCc2ccccc2)C[C@@H]2CC[C@H]1N2C(=O)NCc1ccc(OC)c(OC)c1 | -9.47% (inactive) | 
44 | O=C(Nc1ccc(Cl)cc1C(=O)c1ccccc1)c1cc(Cl)cc(Cl)c1 | -6.39% (inactive) | 
45 | CN(C)CCN(CC1CCCN(Cc2ccccc2F)C1)C(=O)Cc1ccc(F)c(F)c1 (stereo unspecified) | 0.813% (inactive) | 
46 | COC(=O)C1=C(c2ccccc2OCc2ccccc2)C[C@@H]2CC[C@H]1N2C(=O)NCc1ccc(OC)cc1 | -6.25% (inactive) | 
47 | CN(C)S(=O)(=O)c1cc(C(=O)N2CCC(C(=O)O)(c3ccccc3)CC2)ccc1Cl | 3.5% (inactive) | 
48 | COC(=O)C1=C(c2ccc(F)cc2OCc2ccccc2)C[C@@H]2CC[C@H]1N2C(=O)NCc1ccc2[nH]ccc2c1 | -12.4% (inactive) | 
49 | c1ccc(CCNC2CCCCCC2)cc1 |  | 70.8 µM (active)
50 | COc1ccc(N2C(=O)/C(=C/c3ccco3)C(=O)NC2=S)cc1 |  | 3.55 µM (active)
51 | CCCCC(=O)N/N=C/c1c(O)n(CCC2=CCCCC2)c(=O)[nH]c1=O |  | 79.4 µM (active)
52 | C=CCN1C(=O)NC(=O)/C(=C/c2ccc(OCC(=O)Nc3ccc(C)cc3)cc2)C1=O |  | 50.1 µM (active)
53 | CCc1nc2ccccc2c(=O)n1-c1cccc(OC)c1 | 24.6% (inactive) | 
54 | COC(=O)C1=C(c2ccc(-c3ccccc3)c(F)c2)C[C@@H]2CC[C@H]1N2C(=O)NCc1ccc(F)cc1 | -1.72% (inactive) | 
55 | CCOc1ccc(-c2cc(C)[n+](CCN(CC)CC)c(-c3ccc(OCC)cc3)c2)cc1 | -12.5% (inactive) | 
56 | CC(C)c1ccc(OCC(=O)N2CCCN(C)CC2)cc1 | 2.95% (inactive) | 
57 | C/C(CCc1c[nH]c2ccccc12)=N\O | -0.449% (inactive) | 
58 | Cc1cccc(-n2c(O)c(C=NC34CN5CN(CN(C5)C3)C4)c(=O)[nH]c2=O)c1 | -4.42% (inactive) | 
59 | CC(C)c1ccc(O)c(CN2CCN(c3ccccc3)CC2)c1 | -3.99% (inactive) | 
60 | Cc1cccc(NC(=O)N2CC3CC(C2)c2cccc(=O)n2C3)c1 (stereo unspecified) | -1.2% (inactive) | 
61 | COc1ccc(CNCCc2ccc3c(c2)OCO3)c(OC)c1OC |  | 50.1 µM (active)
62 | CN1C2C=C(N(C(=O)c3ccc(Cl)cc3)c3ccccc3)CC1CC2 (stereo unspecified) | -15.3% (inactive) | 
63 | Cc1cc(N2C(=O)C3CCCN3C2c2ccc(Cl)c(Cl)c2)no1 (stereo unspecified) | 8.95% (inactive) | 

Row | Structure (SMILES) | activity change, negative = inhibition | Potency
64 | CCCCC(=O)N/N=C/c1c(O)n(CC)c(=S)n(CC)c1=O | 18.8% (inactive) | 
65 | CCOC(=O)c1c(C)c(C(=O)N2CCC3(CC2)OCCO3)c(C)n1CC | 9.98% (inactive) | 
66 | c1cncc(CNCCc2c[nH]c3ccccc23)c1 | -22% (inactive) | 
67 | O=C(Cn1c(=O)n(CC2CS2)c2ccccc21)N1CCCCC1 (stereo unspecified) | 8.82% (inactive) | 
68 | CN(C)c1ccc(/C=C2\CC3C4CC=C5CC(O)CCC5(C)C4CCC3(C)C2=O)cc1 (stereo unspecified) | -29.5% (inactive) | 
69 | OC(CNC1CCCCC1)c1ccccc1 (stereo unspecified) | 4.38% (inactive) | 
70 | COc1ccc(C2N3CC(C)(C)CN23)cc1 (stereo unspecified) | -14.1% (inactive) | 
71 | CC(C)n1c(=O)c(C=Nc2ccc(Br)cc2)c(O)n(Cc2ccco2)c1=O | 3.28% (inactive) | 
72 | O=C(N/N=C/c1c(O)n(Cc2ccccc2)c(=O)[nH]c1=O)c1ccccc1 |  | 50.1 µM (active)
73 | CCC(=NCc1ccco1)c1c(O)n(Cc2ccccc2)c(=O)[nH]c1=O |  | 50.1 µM (active)
74 | CCCCn1c(O)c(C(CC)=NCc2ccco2)c(=O)[nH]c1=O | -3.38% (inactive) | 
75 | O=c1[nH]c(=O)n(CCc2ccccc2)c(O)c1/C=N/N1CCOCC1 | 1.1% (inactive) | 
76 | O=c1[nH]c(=O)n(-c2ccccc2)c(O)c1C=NC12CN3CN(CN(C3)C1)C2 | -7.16% (inactive) | 
77 | Cc1cccc(N2C(=O)NC(=O)/C(=C\c3cnn(-c4ccccc4)c3)C2=O)c1 | -4.33% [at 57.1 µM] (inactive) | 
78 | CCOc1cccc(=NC2CCCCC2)c2c(C)[nH]c(C)c12 | 19.2% (inactive) | 
79 | CN(C)C(=O)Oc1ccc(OCc2cccc[n+]2C)cc1 | -2.06% (inactive) | 
80 | O=[N+]([O-])c1ccc(C2C3C(c4ccccc4)=NC4(CCCCC4)N32)cc1 (stereo unspecified) | -6.5% (inactive) | 
81 | O=C(Cc1ccccc1[N+](=O)[O-])N1CCN(Cc2ccc3c(c2)OCO3)CC1 | -28.5% (inactive) | 
